# Residue numbers refer to the chain shown, from its start.
# Columns and labels:
# Experiment in all cases: HT-SELEX; high values mean tight binding
# Settings in all cases: protein: recombinant; vector His6-GST; dsDNA, one strand shown
# [1] = molecular target: T1, SALL4 ZFC4 WT (HT-SELEX) (Mus musculus, UniProt Q8BX22 870-940)
# T1 sequence: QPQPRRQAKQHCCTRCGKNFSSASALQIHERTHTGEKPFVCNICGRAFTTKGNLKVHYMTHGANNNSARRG
# In short: (§1)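 A 100 µl reaction of 10 mM Tris–HCl pH 7.5, 50 mM NaCl, poly(dI-dC) and DTT held purified recombinant mouse SALL4 zinc finger cluster 4 (residues 870–940, 1 µg) and library DNA (1.5 µg first cycle, 200 ng later) for 10 min at room temperature. Complexes captured on Ni2+ beads were washed, PCR-amplified and reselected for up to 6 cycles, in triplicate, then MiSeq-sequenced and scanned for 6-mers. Binding signal is the read fraction of each canonical k-mer expressed as fold change over the initial random library.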
# [2] = molecular target: T2, SALL4 ZFC4 R900W (HT-SELEX) (Mus musculus, UniProt Q8BX22 870-940, R900W)
# T2 sequence: T1 sequence with R31W
# In short: as §1
# [3] = molecular target: T3, SALL4 ZFC4 G921D (HT-SELEX) (Mus musculus, UniProt Q8BX22 870-940, G921D)
# T3 sequence: T1 sequence with G52D
# In short: as §1
Sequence,binding signal [1],binding signal [2],binding signal [3]
ATGCAC,0.606 ± 0.0179 fold-change vs cycle 0,0.667 ± 0.022 fold-change vs cycle 0,0.775 ± 0.052 fold-change vs cycle 0
AACCGG,0.336 ± 0.0219 fold-change vs cycle 0,0.391 ± 0.0169 fold-change vs cycle 0,0.498 ± 0.0509 fold-change vs cycle 0
ACTCTC,0.904 ± 0.0319 fold-change vs cycle 0,1.05 ± 0.0292 fold-change vs cycle 0,1.07 ± 0.0307 fold-change vs cycle 0
ATCCTA,1.48 ± 0.0397 fold-change vs cycle 0,1.6 ± 0.0899 fold-change vs cycle 0,1.46 ± 0.117 fold-change vs cycle 0
AGATTC,1.34 ± 0.0579 fold-change vs cycle 0,1.42 ± 0.0466 fold-change vs cycle 0,1.39 ± 0.0922 fold-change vs cycle 0
ATTGTC,1.14 ± 0.0493 fold-change vs cycle 0,1.21 ± 0.0499 fold-change vs cycle 0,1.24 ± 0.0435 fold-change vs cycle 0
AGACAA,1.15 ± 0.0323 fold-change vs cycle 0,1.28 ± 0.0792 fold-change vs cycle 0,1.26 ± 0.0604 fold-change vs cycle 0
CAATAA,2.18 ± 0.182 fold-change vs cycle 0,1.91 ± 0.101 fold-change vs cycle 0,1.73 ± 0.173 fold-change vs cycle 0
AGTATA,2.16 ± 0.0916 fold-change vs cycle 0,2.13 ± 0.148 fold-change vs cycle 0,1.85 ± 0.204 fold-change vs cycle 0
ATGGGA,0.904 ± 0.0547 fold-change vs cycle 0,0.99 ± 0.053 fold-change vs cycle 0,0.966 ± 0.0349 fold-change vs cycle 0
ACTAAG,1.42 ± 0.0426 fold-change vs cycle 0,1.61 ± 0.0315 fold-change vs cycle 0,1.45 ± 0.0661 fold-change vs cycle 0
CTGTCA,0.753 ± 0.03 fold-change vs cycle 0,0.862 ± 0.0445 fold-change vs cycle 0,0.932 ± 0.0438 fold-change vs cycle 0
CTCCTA,0.926 ± 0.0641 fold-change vs cycle 0,1.07 ± 0.0219 fold-change vs cycle 0,1.05 ± 0.0362 fold-change vs cycle 0
CATGCA,0.683 ± 0.0413 fold-change vs cycle 0,0.757 ± 0.0296 fold-change vs cycle 0,0.805 ± 0.0272 fold-change vs cycle 0
CCTGAA,0.792 ± 0.0306 fold-change vs cycle 0,0.933 ± 0.0447 fold-change vs cycle 0,0.951 ± 0.0276 fold-change vs cycle 0
GAGACA,0.735 ± 0.0463 fold-change vs cycle 0,0.867 ± 0.0277 fold-change vs cycle 0,0.933 ± 0.0384 fold-change vs cycle 0
ATGCAT,1.33 ± 0.0832 fold-change vs cycle 0,1.27 ± 0.0798 fold-change vs cycle 0,1.26 ± 0.0876 fold-change vs cycle 0
AACAAC,1.18 ± 0.0643 fold-change vs cycle 0,1.26 ± 0.0286 fold-change vs cycle 0,1.25 ± 0.0618 fold-change vs cycle 0
ATCAAG,1.41 ± 0.0614 fold-change vs cycle 0,1.55 ± 0.0618 fold-change vs cycle 0,1.47 ± 0.0828 fold-change vs cycle 0
AGACTA,1.31 ± 0.0607 fold-change vs cycle 0,1.47 ± 0.0959 fold-change vs cycle 0,1.41 ± 0.0994 fold-change vs cycle 0

Sequence,binding signal [1],binding signal [2],binding signal [3]
CACTGA,0.799 ± 0.0339 fold-change vs cycle 0,0.912 ± 0.0516 fold-change vs cycle 0,0.949 ± 0.00436 fold-change vs cycle 0
GCTAAA,0.898 ± 0.0417 fold-change vs cycle 0,1 ± 0.0491 fold-change vs cycle 0,1.03 ± 0.0278 fold-change vs cycle 0
ATACCC,0.85 ± 0.0409 fold-change vs cycle 0,0.935 ± 0.04 fold-change vs cycle 0,0.962 ± 0.0418 fold-change vs cycle 0
AATTAC,2.12 ± 0.116 fold-change vs cycle 0,2 ± 0.127 fold-change vs cycle 0,1.82 ± 0.181 fold-change vs cycle 0
GTAGGA,0.827 ± 0.0404 fold-change vs cycle 0,0.946 ± 0.029 fold-change vs cycle 0,0.948 ± 0.0466 fold-change vs cycle 0
ACTTTG,1.14 ± 0.054 fold-change vs cycle 0,1.27 ± 0.0366 fold-change vs cycle 0,1.24 ± 0.052 fold-change vs cycle 0
CATGAC,0.822 ± 0.0546 fold-change vs cycle 0,0.938 ± 0.0407 fold-change vs cycle 0,1 ± 0.0669 fold-change vs cycle 0
GACTAA,1.21 ± 0.0577 fold-change vs cycle 0,1.39 ± 0.093 fold-change vs cycle 0,1.3 ± 0.0798 fold-change vs cycle 0
GAAACA,1.23 ± 0.0252 fold-change vs cycle 0,1.33 ± 0.0252 fold-change vs cycle 0,1.29 ± 0.046 fold-change vs cycle 0
TCGACA,0.525 ± 0.0359 fold-change vs cycle 0,0.609 ± 0.0106 fold-change vs cycle 0,0.731 ± 0.0296 fold-change vs cycle 0
AGATGC,0.625 ± 0.0322 fold-change vs cycle 0,0.721 ± 0.0174 fold-change vs cycle 0,0.833 ± 0.0268 fold-change vs cycle 0
CAGTAA,1.35 ± 0.0452 fold-change vs cycle 0,1.48 ± 0.063 fold-change vs cycle 0,1.37 ± 0.109 fold-change vs cycle 0
CGAGTA,0.742 ± 0.0199 fold-change vs cycle 0,0.848 ± 0.0261 fold-change vs cycle 0,0.87 ± 0.0313 fold-change vs cycle 0
AATTGT,1.82 ± 0.0686 fold-change vs cycle 0,1.81 ± 0.0917 fold-change vs cycle 0,1.66 ± 0.114 fold-change vs cycle 0
ACACGG,0.354 ± 0.0115 fold-change vs cycle 0,0.455 ± 0.00764 fold-change vs cycle 0,0.548 ± 0.0679 fold-change vs cycle 0
CAAATC,1.1 ± 0.0172 fold-change vs cycle 0,1.18 ± 0.0162 fold-change vs cycle 0,1.21 ± 0.0283 fold-change vs cycle 0
TATAGA,2.35 ± 0.163 fold-change vs cycle 0,2.02 ± 0.132 fold-change vs cycle 0,1.81 ± 0.192 fold-change vs cycle 0
AAGCAT,1.23 ± 0.027 fold-change vs cycle 0,1.26 ± 0.0143 fold-change vs cycle 0,1.273 ± 0.011 fold-change vs cycle 0
AGTTGG,0.73 ± 0.0169 fold-change vs cycle 0,0.834 ± 0.0159 fold-change vs cycle 0,0.883 ± 0.0279 fold-change vs cycle 0
TAAGTA,2.21 ± 0.113 fold-change vs cycle 0,2.23 ± 0.16 fold-change vs cycle 0,1.89 ± 0.229 fold-change vs cycle 0

Sequence,binding signal [1],binding signal [2],binding signal [3]
AGTATC,1.37 ± 0.0932 fold-change vs cycle 0,1.48 ± 0.12 fold-change vs cycle 0,1.44 ± 0.125 fold-change vs cycle 0
GATTCC,0.9 ± 0.0488 fold-change vs cycle 0,0.964 ± 0.0255 fold-change vs cycle 0,1.03 ± 0.0179 fold-change vs cycle 0
ATATAC,2.19 ± 0.164 fold-change vs cycle 0,1.98 ± 0.103 fold-change vs cycle 0,1.78 ± 0.131 fold-change vs cycle 0
ACCACT,0.783 ± 0.0402 fold-change vs cycle 0,0.885 ± 0.0293 fold-change vs cycle 0,0.93 ± 0.0313 fold-change vs cycle 0
AGACGG,0.342 ± 0.0181 fold-change vs cycle 0,0.409 ± 0.00782 fold-change vs cycle 0,0.522 ± 0.0641 fold-change vs cycle 0
AGACCT,0.753 ± 0.0476 fold-change vs cycle 0,0.917 ± 0.0202 fold-change vs cycle 0,0.963 ± 0.0152 fold-change vs cycle 0
ATAGAT,2.3 ± 0.159 fold-change vs cycle 0,2.05 ± 0.124 fold-change vs cycle 0,1.86 ± 0.167 fold-change vs cycle 0
CTTTTC,1.14 ± 0.0195 fold-change vs cycle 0,1.29 ± 0.0412 fold-change vs cycle 0,1.218 ± 0.00999 fold-change vs cycle 0
AGTGAC,0.776 ± 0.012 fold-change vs cycle 0,0.91 ± 0.0317 fold-change vs cycle 0,0.973 ± 0.0424 fold-change vs cycle 0
AAATGA,2.02 ± 0.088 fold-change vs cycle 0,1.91 ± 0.0687 fold-change vs cycle 0,1.75 ± 0.132 fold-change vs cycle 0
AGCGAT,0.553 ± 0.0342 fold-change vs cycle 0,0.644 ± 0.0243 fold-change vs cycle 0,0.766 ± 0.0387 fold-change vs cycle 0
AGGAAC,0.86 ± 0.0507 fold-change vs cycle 0,1.02 ± 0.0591 fold-change vs cycle 0,1.04 ± 0.0533 fold-change vs cycle 0
CAACAC,0.658 ± 0.0239 fold-change vs cycle 0,0.8 ± 0.0226 fold-change vs cycle 0,0.849 ± 0.0276 fold-change vs cycle 0
GATCAC,0.862 ± 0.0581 fold-change vs cycle 0,1.01 ± 0.0278 fold-change vs cycle 0,1.11 ± 0.0305 fold-change vs cycle 0
ACAACA,1.16 ± 0.0181 fold-change vs cycle 0,1.28 ± 0.0315 fold-change vs cycle 0,1.25 ± 0.0467 fold-change vs cycle 0
ACACTC,0.798 ± 0.0206 fold-change vs cycle 0,0.908 ± 0.0437 fold-change vs cycle 0,0.948 ± 0.0215 fold-change vs cycle 0
GTTACA,1.35 ± 0.0329 fold-change vs cycle 0,1.46 ± 0.0565 fold-change vs cycle 0,1.37 ± 0.0864 fold-change vs cycle 0
AACCTG,0.802 ± 0.0637 fold-change vs cycle 0,0.917 ± 0.053 fold-change vs cycle 0,0.952 ± 0.0288 fold-change vs cycle 0
AATCGA,1.08 ± 0.05 fold-change vs cycle 0,1.14 ± 0.0428 fold-change vs cycle 0,1.2 ± 0.0389 fold-change vs cycle 0
AGTACT,1.32 ± 0.0981 fold-change vs cycle 0,1.45 ± 0.094 fold-change vs cycle 0,1.4 ± 0.116 fold-change vs cycle 0

# Source: publication PMC9838217, “Structure of SALL4 zinc finger domain reveals link between AT-rich DNA binding and Okihiro syndrome”
